Screening data as filed in PubChem.
SNCA viab count: GF-AFC viability counterscreen for inhibitors of alpha-synuclein gene (SNCA) expression; AID 1671193, 2021; HEK-293-SNCA-luc viability, GF-AFC fluorescence, 24 h; Potency, µM (top dose mostly 57.1 µM), for the others: at the highest dose activity change, negative = cytotoxicity, most hits filed as cytotoxic; 150,000 tested, 0.12% active;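 further: potency means the concentration at half of the fitted maximal effect; 0% = DMSO-treated cells and -100% = medium-only wells without cells; nearly all actives have a fitted effect of over 30% in size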
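Cytotoxicity counterscreen: after 24 h compound treatment of genome-edited SNCA-luciferase HEK-293 cells, live-cell protease substrate GF-AFC read by fluorescence after 30 min; activity scaled between DMSO (0%) and medium-only (-100%), curves Hill-fitted.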
KDM5B inh: Primary screen for KDM5B Histone Demethylases FDH-coupled qHTS | Lysine-specific demethylase 5B (Homo sapiens), Q9UGL1 | KDM5B demethylase, FDH-coupled NADH fluorescence (FDH is formaldehyde dehydrogenase) | Potency, µM (highest dose often 57.7 µM), actives largely listed as inhibitors | 220,000 tested, 2.6% active | AID 1347165, 2019; further: potency means the concentration at half of the fitted maximal effect; 0% is about no effect; nearly all actives have a fitted effect of over 70% in size
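Here, H3K4me3 peptide (12.5 µM in substrate mix) is demethylated by KDM5BΔAP, 200 nM final, after 10 min compound exposure. Formaldehyde product is coupled through FDH (0.25 U/mL in mix) to NADH fluorescence; 30-min ΔRFU feeds dose-response curves.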
SNCA expr inh: Primary qHTS assay for inhibitors of alpha-synuclein gene (SNCA) expression; HEK-293 SNCA-luciferase knock-in, luminescence, 24 h; Potency, µM (top dose mostly 57.2 µM), inactives show at the top dose activity change, negative = inhibition, usual class: inhibitors; 140,000 tested, 0.17% active;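 further: potency means the concentration at half of the fitted maximal effect; plate controls were DMSO cells for no effect and cell-free wells for full effect; nearly all actives have a fitted effect of over 45% in size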
IP6K1 inh: Primary qHTS assay for small molecule inhibitors of Inositol hexaphosphate kinase 1 (IP6K1); AID 1645851, 2021; IP6K1 kinase, ADP-Glo luminescence, 2 h; stronger effect = lower value; 140,000 tested, 0.81% active; activity change, % (series mostly up to about 58 µM); Inositol hexakisphosphate kinase 1 (Homo sapiens), Q92551; in the data active means activity change below about -25%; further: on the % scale 0 is the no-effect control and ±100 the full control effect
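ADP-Glo luminescence measures ADP made by human IP6K1 during a 2 h RT reaction with ATP/IP6 (mix at 1.3 mM/130 uM); top library doses 57.5 and 19.1 uM final.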
An asterisk follows results filed as active; i = inactive; ? = inconclusive; . = no result shown; ! = repeats disagree; [ ] = another dose, or the depositor's remark. In the library only some 2.8% were active in any assay of this set; here they are far more common. Unless noted, the call rests on the fitted dose curve; in most records, active means well fitted curve in the direction sought with a large enough effect; inconclusive means small, poorly fitted or top-dose-only effect, or another doubt; inactive means no such curve, though single readings can be large; an effect the other way counts as inactive or inconclusive.

SMILES | SNCA viab count | KDM5B inh | SNCA expr inh | IP6K1 inh
CCOc1ccc(NC(=O)CCNc2c(C)nc3cnccn23)cc1 | -3% | 20µM* | -14% | 26
Cc1noc(C)c1C(=O)N1CCCC(N2C(=O)c3c(c(C)nn3-c3ccccc3)C2C)C1 (stereo not drawn) | . | . | . | 21
Cn1nc(C2CCCN2)c2c(C(=O)NCc3ccncc3)cc(C3CC3)nc21 (stereo not drawn) | 7% | 79µM* | 5% | -5
CCc1oc2ccccc2c1/C=N/O | . | i | . | .
COc1ccccc1CNc1nc(-c2ccc(C)cc2)cs1 | . | i | . | .
COc1ccc(-c2cc(C[C@@H]3CC[C@H](O)[C@@H](CNCc4ccccc4OC)O3)no2)cc1 | -14%[87.6 µM] | i | -12%[87.6 µM] | 9
CNC(=O)c1cnn2cc(C)ccc12 | 6%[87.6 µM] | 32µM* | 20%[87.6 µM] | -4
CSCCNC(=O)C1CCN(c2nccc(Nc3ccccc3Cl)n2)CC1 | -7%[12.5 µM] | . | ? | 1
COc1ccc(-c2nc(-c3c(C)noc3C)cc3cc(C(C)C)oc23)cn1 | 5%[87.6 µM] | 28µM* | 8%[87.6 µM] | -17
CCOC(=O)c1ccc(Oc2c(C(F)(F)F)oc3cc(OC(=O)c4ccc(F)cc4)ccc3c2=O)cc1 | . | i | . | .
CCN1CCN(CC(=O)NCc2ccc3[nH]c(-c4ccc(F)cc4)c(C)c3c2)CC1 | 4% | 32µM* | 34% | 2
CC1(CCCCN2CCOCC2)COc2ccc(C(=O)NCc3ccco3)cc2N1 (stereo not drawn) | 6%[87.6 µM] | 35µM* | 4%[87.6 µM] | 2
CSc1ccc(NC(=O)c2cc3c(s2)CN(C2CC2)C3)cc1 | -1% | 22µM* | 68% | -5
COCCNc1ncc(-c2cccc(NC(C)=O)c2)c2c1OCC2 | -7%[87.6 µM] | 40µM* | -26%[87.6 µM] | 0
CN(C(=O)c1ccc(-c2nnc3ccc(NC(=O)C4CCC4)cn23)cc1)C1CCCCC1 | -8% | ? | 0% | 8
O=C(O)CCC(=O)Nc1ccc(S(=O)(=O)NCC(=O)c2ccccc2)cc1 | . | i | . | .
O=C(NCCCn1ccnc1)c1ccc(Cl)cc1 | . | i | . | .
COCCNC(=O)C[C@@H]1C[C@@H](C(C)C)[C@H](CNS(=O)(=O)c2ccc(OC)cc2)C=C1C | -8% | 22µM* | 5% | -1
COc1ccc(-c2cc3c(=O)n(CCNC(=O)c4ccccc4C)ccn3n2)cc1 | -25% | 20µM* | 63% | -3
COc1ccccc1CN1CCc2nc(C(=O)Nc3ccc(Cl)cc3)oc2CC1 | ? | 35µM* | ? | 17
CC(C)Oc1ccc(C(CC(=O)O)NC(=O)c2ccc(C(C)(C)C)cc2)cc1 (stereo not drawn) | . | i | . | .
O=C(Nc1cc(Cl)ccc1Cl)C1=C(c2ccccc2)S(=O)(=O)CCO1 | . | i | . | .
O=C(Nc1cccc(C(F)(F)F)c1)c1nc2c(o1)CCN(Cc1ccccc1F)CC2 | -15%[87.6 µM] | ? | -6%[87.6 µM] | -2
Cc1cccc(-c2noc([C@@H]3Cc4nc[nH]c4CN3Cc3ccc(C(=O)O)cc3)n2)c1 | 3%[87.6 µM] | 32µM* | ? | -8
CC1(CNc2ccccc2)COc2ccc(C(=O)NCc3cccnc3)cc2N1 (stereo not drawn) | -2%[87.6 µM] | i | 3%[87.6 µM] | -12
SMILES | SNCA viab count | KDM5B inh | SNCA expr inh | IP6K1 inh
COc1ccccc1-c1nc(C(=O)N2CCOCC2)n2ccncc12 | -4% | 100µM* | 3% | -7
Cc1noc(C)c1-c1cc(-c2ccc([S+](C)(=O)[O-])cc2)cn2cncc12 | 6%[87.6 µM] | 32µM* | 70%[87.6 µM] | -9
Cc1cc(-c2ccc(C)c(S(=O)(=O)N(Cc3cccs3)C(C)C)c2)on1 | -13% | ? | ? | 6
Cn1ccc(C(=O)NCc2nnc3n2C(C(=O)NCC2CC2)CC3)n1 (stereo not drawn) | -2% | 100µM* | 59% | 18
N#Cc1cccc(-c2n[nH]c3c2CC(=O)N(Cc2ccccn2)C3)c1 | -5%[87.6 µM] | 35µM* | -1%[87.6 µM] | -25
COc1cccc(CNC(=O)c2ccc(CNC(=O)OC(C)(C)C)cc2)c1 | . | i | . | .
O=C(O)CCCc1nc2ccccc2c2nc(=O)c(-c3ccccc3)nn12 | . | i | . | .
COc1ccc(-c2nc(C)nc3c2CN(C(=O)Nc2ccccc2)CC3)cc1 | 7% | . | 12% | -5
Cn1ncc2c(C(=O)N3CCC(Cc4ccccc4)CC3)cc(-c3ccccc3F)nc21 | . | . | . | 19
COc1ccc(-c2cc(C(=O)NC3CC3)c3c(C)nn(-c4ccccc4)c3n2)cc1 | 5% | 79µM* | 114% | -7
Cc1ccc(Cn2cc(-c3ccncc3)cc2C(=O)N(C)Cc2ccccc2)cc1 | ? | 22µM* | -26% | -6
O=C(C1CCCN(c2nc3ncccc3o2)C1)N1CCN(c2ncccn2)CC1 (stereo not drawn) | -2% | 25µM* | 28% | 6
O=C(NC1CCC(O)CC1)c1ccc(-c2ncc3cnc(-c4ccccc4)cn23)cc1 (stereo not drawn) | -17%[87.6 µM] | ? | ? | 0
CCCCCc1ccc(C(C)=O)cc1 | . | i | . | .
CC(NC(=O)c1cc(-c2ccccn2)nc2ccccc12)c1ccncc1 (stereo not drawn) | . | i | . | .
CCCC(=O)N1N=C(c2ccc(OC)cc2)CC1c1ccc2nccnc2c1 (stereo not drawn) | . | i | . | .
CC(C)n1nc(C(=O)Nc2cccc(C(F)(F)F)c2)c2ccccc2c1=O | . | i | . | .
COc1cccc(-c2cc3c(ccn3C)c(C(=O)NCCc3cnc[nH]3)n2)c1OC | -13%[87.6 µM] | 40µM* | 46%[87.6 µM] | -15
O=C(CCn1ccccc1=O)Nc1ccccc1F | . | i | . | .
CCc1noc(-c2cccn3c(CNC(=O)C4CC4)nnc23)n1 | -3% | 25µM* | -15% | -2
O=C(CCCc1nc2ccccc2s1)NC1CCCCCCC1 | . | i | . | .
CNC(=O)c1cc(NC(=O)C2CCC2)cc2nc(C)ccc12 | 7% | 32µM* | -10% | 22
c1ccc(-c2nc3ncccc3[nH]2)cc1 | -8%[87.6 µM] | 32µM*! | 63%[87.6 µM] | 9
Cc1noc2c(-c3ccc(CO)cc3)cc(-c3cccs3)nc12 | 16%[87.6 µM] | ? | -13%[87.6 µM] | 45
COc1ccc(-c2cc3c(=O)n(CCNC(=O)c4ccc(C#N)cc4)ccn3n2)cc1 | -4% | ? | -1% | -11
